Measured values reported in PubChem BioAssay AID2551 (National Center for Advancing Translational Sciences (NCATS), 2010).
Several values for one entry are separate records, joined by “and”; a condition that tells them apart may be missing. Identical values can stand only once. The whole screen tested about 310,000 compounds, of which about 17,000 (5.5%) were called active. Roughly 11% stayed inconclusive and do not appear here. Calls follow the shape of the dose curve; as a rule, active = well fitted inhibition curve with a large enough effect; inconclusive = small, poorly fitted or top-dose-only effect, or effect the other way; inactive = no such curve, though single readings can be large or run the other way. What follows is part of a selection rich in actives, with near analogues and random picks from the rest. A structure can be active in one record and inactive in another.

Biological target: Nuclear receptor ROR-gamma (Mus musculus) (UniProt P51450)
Sequence (P51450 whole entry, looked up): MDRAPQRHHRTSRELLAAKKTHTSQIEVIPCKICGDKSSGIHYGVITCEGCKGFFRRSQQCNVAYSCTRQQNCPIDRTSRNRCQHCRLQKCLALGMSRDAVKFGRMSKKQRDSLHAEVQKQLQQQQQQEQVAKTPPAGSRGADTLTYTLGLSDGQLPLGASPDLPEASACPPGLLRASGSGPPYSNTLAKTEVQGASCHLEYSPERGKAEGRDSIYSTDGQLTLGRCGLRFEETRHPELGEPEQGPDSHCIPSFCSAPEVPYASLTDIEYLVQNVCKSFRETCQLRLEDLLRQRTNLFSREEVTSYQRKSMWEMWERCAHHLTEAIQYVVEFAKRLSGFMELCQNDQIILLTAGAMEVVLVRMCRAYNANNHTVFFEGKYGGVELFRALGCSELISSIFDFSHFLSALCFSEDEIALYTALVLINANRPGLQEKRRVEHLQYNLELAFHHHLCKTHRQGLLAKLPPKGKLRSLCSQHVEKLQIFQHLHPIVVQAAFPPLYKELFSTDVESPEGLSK
Assay: qHTS for inhibitors of ROR gamma transcriptional activity; also: nearly all actives have a fitted effect of over 60% in size
Conditions: Drosophila S2 Gal4-RORgamma UAS-luciferase reporter, 20 h; series mostly up to 53.6 µM; activity change, negative = inhibition: at the top concentration
Description: NIH Molecular Libraries Probe Production Network [MLPCN] NIH Chemical Genomics Center [NCGC] MLPCN Grant: R03 DA026211-01 Assay Provider: Dan Littman, New York University Assay Overview: The retinoic acid-related orphan receptor (ROR) gamma is a transcription factor that has a central role in the differentiation of Th17 cells, a subset of T helper cells that secrete the inflammatory cytokines IL-17, IL-17F, and IL-22. Th17 cells have been implicated in graft versus host disease, autoimmune disease and asthma. ROR gamma is induced in naive T helper cells in the presence of TGF-beta combined with IL-6, IL-21, or IL-23, and thereafter directs the expression of the Th17 lineage cytokines. To study the mechanism of action of ROR gamma, an insect cell-based assay was screened. This Drosophila Schneider cell line was stably transfected with two vectors: a gene expressing a fusion of the Gal4 DNA binding domain and ROR gamma transactivation domain under the control of the metallothionine promoter and a Photinus luciferase reporter regulated by the Gal4 binding site enhancer, UAS. […] Small molecule inhibitors of ROR gamma activity are detected by a decrease in luciferase reporter activity.
Assay Protocol Summary: For screening, 600 cells in 4 uL/well were dispensed into white solid 1536-well plates (Grenier) using a solenoid-based dispenser. Following transfer of 23 nL compound or DMSO vehicle by a pin tool, the plates were incubated 1 hr at ambient temperature, and 1 uL/well copper sulfate (700 uM final concentration) was added. The plates were centrifuged 15 s at 1000 RPM and incubated 20 hr at ambient temperature. After addition of 1.5 uL Photinus luciferase detection reagent, the plates were incubated 10 min at ambient temperature and then read by an ViewLux (Perkin Elmer) to detect luminescence. Keywords: NIH Roadmap, MLPCN, MLI, MLSMR, qHTS, NCGC, qHTS, nuclear hormone receptor, retinoic acid-related orphan receptor, ROR gamma
% is scaled to controls: 0 for no effect and ±100 for the full control effect; potency is read from the fitted curve at half-maximal effect.

Activity change, negative = inhibition, inactive:
O=S(=O)(ON(c1ccccc1)S(=O)(=O)c1ccccc1)c1ccccc1 26.8%
Cc1ccc(C(=O)Cn2cccn2)cc1 0.557%
c1csc(-c2nc(-c3ccncc3)no2)c1 -25.3%
Cn1cc[n+](C)c1COc1ccc(C=O)cc1 -16.6% [at 1.91 µM]
CCOc1ccc(C(O)Cc2nc3ccccc3n2C)cc1 (stereo unspecified) 11.9%
Cc1ccc(C)c(NC(=S)NCC(c2cccnc2)N2CCOCC2)c1 (stereo unspecified) -15.5%
COc1cc2cc(CN(CCN3CCCC3)C(=O)Nc3ccccc3Cl)c(=O)[nH]c2cc1OC -28.4%
COc1ccc(C(=O)Nc2cc(C)c(NC(=O)c3ccccc3OC)cn2)cc1 -27.9%
O=C(Cn1c(=O)sc2ccccc21)Nc1nc2c(s1)CCCC2 6.34%
O=C(N/N=C\C1CC=CCC1)c1ccc(Br)o1 (stereo unspecified) -8.11%
CC(C)c1cc(C(=O)N/N=C/C(Br)=C/c2ccccc2)n[nH]1 -8.97%
CC1Cc2ccccc2N1C(=O)c1cc2sccc2n1Cc1ccccc1 (stereo unspecified) 27.1%
C[C@H](NC(=O)C1CC(=O)N(c2ccc3c(c2)OCCO3)C1)C(=O)N1CCC(C(=O)O)CC1 (stereo partly specified) -3.96%
CCn1nnnc1SCC(=O)Nc1ccc(N(C)C)cc1 -2.16%
Cc1cccc(OCc2ccc(C(=O)Nc3ccc(F)cc3)cc2)c1 27.9%
O=C(c1noc2c1CCCC2)N1CCc2ccccc2C1 21%
CN1CCN(Cc2c(C(=O)N3CCc4ccccc4C3)nc3ccc(Cl)cn23)CC1 -0.791%
CCOc1ccc(CNC(=O)C2CCCN(c3nnc(C)c4c(C)n(-c5ccccc5)nc34)C2)cc1 (stereo unspecified) -25.4%
CCCSc1nc2sc3c(c2c(=O)n1-c1ccc(OC)cc1)CCN(C)C3 -3.28%
O=C(c1c(F)cccc1Cl)N1CCN(S(=O)(=O)c2ccc3c(c2)OCCCO3)CC1 5.29%
COc1ccc(CCNC(=O)C2CCCN2C(=O)Nc2ccccc2)cc1OC (stereo unspecified) -13.3%
CC(C)c1ccc(/C=C2\NC(=O)NC2=O)cc1 33.9%
Cc1cccc(NC(=O)C(C)SCc2ccccc2)c1 (stereo unspecified) 6.35%
CC(C)Cn1c(=O)c2ccccc2n2c(CCC(=O)NCc3ccccn3)nnc12 -7.08%
CCn1c(CNS(=O)(=O)c2ccc(Cl)cc2)n[nH]c1=S -10.8%
Cc1cccn2c(=O)c(/C=C(\C#N)C(N)=O)c(N3CCCCCC3)nc12 41.5%
Cc1ccc(Cn2cc(C(=O)NN)c(=O)c3ccc(F)cc32)cc1 -6.79%
COc1ccccc1NC(=O)c1cc(N2C(=O)C3C4CCC(C4)C3C2=O)ccc1Cl (stereo unspecified) -0.842%
COc1ccc(/C(C)=N/NC(=O)c2ccc3nc[nH]c3c2)cc1 1.35%
COc1ccc(NS(=O)(=O)c2ccc(NC(=S)NC(=O)CC(C)C)cc2)cc1 -31.3%
Cc1cc2ccccc2n1CCC(=O)O -0.139%
CCc1cccc(NC(=O)CCCN2C(=O)C(c3ccccc3)Oc3cccnc32)c1 (stereo unspecified) 18%
Cc1ccc2c(c1)c1ncn(CCC3=CCCCC3)c(=O)c1n2C 4.27%
COc1ccc(N(CC(=O)Nc2ccc(F)c(F)c2)S(=O)(=O)c2c(C)[nH]c(=O)[nH]c2=O)cc1 1.07%
CC(C)c1ccc(/C=C/C(=O)NNC(=O)c2cccnc2)cc1 -4.07%
O=C(Cn1ncc2c3ccccc3n(Cc3ccccc3)c2c1=O)NCCCN1CCOCC1 -2.33%
COc1cccc(NC(=O)C2CCCN(c3ncnc4c3nc3n4CCCCC3)C2)c1 (stereo unspecified) 2.68%
C/C(=N\NC(=O)Cc1ccccc1[N+](=O)[O-])c1cccnc1 26.2%
COc1ccc(CCNC(=O)c2c(C)nn(-c3ccccc3)c2Cl)cc1 24.7%
Cc1cccc(NC(=O)/C(=C\c2ccco2)NC(=O)c2ccccc2)c1 -0.0873%
O=C(c1ccc(Cl)c(S(=O)(=O)N2CCCCC2)c1)N1CCCCCC1 3.79%
COc1ccc(CNC(=O)c2ccc3oc(C(C)C)nc3c2)cc1 24.2%
Cc1ccc(NC(=O)c2oc(=O)c3ccccc3c2-c2ccccc2)c(C)c1 1.68%
Cc1ccccc1C(=O)Nc1ccc(N2CCCCCC2)cc1 14.4%
O=S(=O)(Cc1cc(Cl)nc(-c2cccnc2)n1)c1ccccc1 23.2%
COc1cc(OC)c(NC(=O)c2ccc(Br)o2)cc1Cl 3.59%
CCOc1ccc(NC(=O)c2nc(SCC)ncc2Cl)cc1 7.38%
COc1cccc(C(=O)N/N=C(\C)c2cccc(NC(=O)c3ccc(F)cc3)c2)c1OC 19%
O=C(NCc1ccncc1)C1CCCN(S(=O)(=O)c2ccc(Br)cc2)C1 (stereo unspecified) -0.316%
O=C(Nc1n[nH]c(C(F)(F)F)n1)c1cccs1 -2.77%
COc1cccc(NC(=O)c2ccc(S(=O)(=O)N(C)C)cc2)c1 27.1%
Cc1ccc(-c2nc(-c3ccncc3)no2)c(C)c1 -32.9%
COC(=O)Cn1c(O)c(N=NC(=O)OC)c2ccccc21 7.4%
COc1ccc(N(CC(=O)N2CCCCCC2)S(=O)(=O)c2ccccc2)cc1 2.49%
CN(CC1CCCO1)S(=O)(=O)c1ccc(C(=O)Nc2ccc([N+](=O)[O-])cc2)cc1 (stereo unspecified) 13.7%
CCOC(=O)C1Cn2c(nc3c(c2=O)C(C)(CC)Cc2ccccc2-3)S1 (stereo unspecified) 4.88%
COc1ccc(C2(O)C(=O)Nc3ccccc32)cc1 (stereo unspecified) 7.24%
Cc1cc(NC(=O)[C@H](C)NC(=O)c2ccco2)ccc1Br 2.23%
CCC(C)N1CC(=O)N2Cc3[nH]c4ccccc4c3C[C@H]2C1=O (stereo partly specified) -15.5%
COc1ccccc1OCC(O)CN1CCOCC1 (stereo unspecified) 6%
CC(=O)NCCC(=O)Nc1cc(S(=O)(=O)N2CCCCC2)ccc1Oc1cccc(C)c1 11%
COc1ccc(Cn2c(O)c(/C=C3/C=CC=N3)c(=O)[nH]c2=O)cc1 -1.9%
COc1ccc(NC(=O)NN2CCN(C)CC2)c(OC)c1 10.2%
CSc1nc2sc3c(c2c(=O)[nH]1)CCc1ccccc1-3 -60.4%
CCc1nnc(NC(=O)CSCc2cc(=O)n3cc(C)sc3n2)s1 1.38%
CCn1c(SCC(=O)Nc2ccc(Br)cc2)nc2sc3c(c2c1=O)CCN(C)C3 39%
CCOC(=O)COc1cc(O)c2c(=O)cc(-c3ccccc3)oc2c1 -12%
COc1ccc(C)cc1NC(=O)CN(C)S(=O)(=O)c1ccc2c(c1)n(C)c(=O)c(=O)n2C -2.02%
COc1ccc(OC)c(NC(=O)C2CCCN2S(=O)(=O)c2cccc3nsnc23)c1 (stereo unspecified) -27.5%
COc1ccccc1CNc1ccnc(-c2c(C)noc2C)n1 9.53%
COc1cccc(N(CC(=O)NC2CCCCCC2)S(=O)(=O)c2ccccc2)c1 -18.8%
Cc1cc2c(=O)n(CC(=O)NCC(=O)Nc3ccc(C(C)C)cc3)cnc2s1 -16.7%
COC(=O)CN1C(=O)[C@H]2[C@@H](C3CC3)N3C(=O)CN(Cc4ccc(-c5ccccc5)cc4)C(=O)[C@@]3(Cc3ccccc3)[C@H]2C1=O 16.4%
COc1ccc(C(=O)NC2CC2)cc1OC1CCN(C/C=C/c2ccccc2)CC1 -0.323%
COc1cc(Nc2nc3ccc(Cl)cc3n3cnnc23)cc(OC)c1OC -4.72%
COc1ccccc1N1CCN(S(=O)(=O)c2ccc(Cl)cc2)CC1 38.5%
CN(C)CCCNC(=S)N1CCN(c2nc(-c3ccccc3)cs2)CC1 -22.1%
Nc1nc(SCC(=O)Nc2ccc(Cl)cc2C(F)(F)F)n[nH]1 0.96%
Cc1c(C(=O)NC(C)C2CC3CCC2C3)cccc1[N+](=O)[O-] (stereo unspecified) -0.665%
CC(NCC(=O)Nc1cc(Cl)cc(Cl)c1)c1ccccc1 (stereo unspecified) -2.11%
NC(=O)CN1CCCC1c1ccc2c(c1)OCCO2 (stereo unspecified) -5.36%
C=CCn1c(SCC(=O)NC)nnc1C12CC3CC(CC(C3)C1)C2 -9.51%
Cc1ccnc(NC(=O)CCCOc2ccccc2)c1 3.66%
Cc1cccc(NC(=S)NC23CN4CN(CN(C4)C2)C3)c1 -15.1%

Potency, active:
CCCn1c(C(C)Nc2nc(-c3ccc(C)cc3)cs2)nc2cc(Cl)c(N3CCCCC3)cc21 (stereo unspecified) 7.08 µM
CCC1(C)Cc2c(sc3[nH]c(=S)n(Cc4ccccc4)c(=O)c23)CO1 (stereo unspecified) 0.708 µM
S=c1nc2ccccc2c2nc(-c3cccnc3)[nH]n12 0.447 µM
Cc1cc(O)cc(O)c1C(=O)Cc1cnn(-c2ccccc2)c1 0.199 µM
COc1ccc(C(=O)NC(=S)NNC(=O)CCc2ccccc2)cc1 4.47 µM
Cc1cccc(C)c1NC1=NC(=S)N(c2ccc(N(C)C)cc2)C1(C)C 14.1 µM
Cc1ccc(-c2cnc(NC(=O)CCC(=O)N(C)Cc3ccccc3)n2C)cc1 2.24 µM
Cc1ccc(O)c(/C=N/NC(=O)COc2ccc3c(C)cc(=O)oc3c2)c1 2.51 µM
CCOc1ccc(C(=O)NC(=S)Nc2ccc(N3CCOCC3)c(Cl)c2)cc1[N+](=O)[O-] 3.16 µM
O=C(NC(=S)N1CCc2ccccc21)c1ccco1 1.41 µM
CCC1(CC)Cc2ccccc2-c2nc(CCl)[nH]c(=O)c21 11.2 µM
CCCN(CC1COc2ccccc2O1)C(=S)Nc1ccc(C)cc1 (stereo unspecified) 15.8 µM
Cc1[nH]n(C(N)=S)c(=O)c1N=Nc1ccc(Cl)cc1Cl 0.562 µM
CNC(=O)c1[nH]cnc1C(=O)N[C@@H](CC(C)C)C(=O)OCc1ccccc1 10 µM
C/C(=N\NC(=O)Cc1ccc(Cl)cc1)c1ccccn1 0.398 µM
CSc1nc(-c2ccccc2)nc(C(Cl)Cl)n1 7.08 µM
Cc1ccc(NC(=S)N2CCN(c3ncccn3)CC2)cc1C 12.6 µM
Cn1c(-c2sccc2OCc2cccc(C(F)(F)F)c2)n[nH]c1=S 4.47 µM
COc1cccc2sc(N(CCCN(C)C)C(=O)CCS(=O)(=O)c3ccccc3)nc12 11.2 µM
COc1ccc(CN(C)C(=S)Nc2ccc(Cl)cc2Cl)cc1 17.8 µM
CCOC(=O)c1c(-c2ccccc2)csc1NC(=S)NC(=O)c1ccccc1 2.82 µM

Potency, inactive and 1 µM (active):
COc1ccccc1OCCNCC(O)COc1cccc2[nH]c3ccccc3c12 (stereo unspecified)
